Rows were chosen to be rich in hits. Some 3.3% of all compounds tested hit in one or more screens of this group.
Efflux pump inh – inhibitors of Candida efflux pumps in yeast, primary screen, S. cerevisiae, Nile Red, multiplex. 330,000 compounds, 0.44% hits. S. cerevisiae Candida pump triplex. inhibition, % at 10 µM;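 active = plate passing quality check with inhibition over a set limit, or well fluorescence over plate mean plus 4 SD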;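 also: Nile Red retained in pooled yeast measured as flow cytometry median fluorescence; higher means more Nile Red kept so more efflux inhibition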
PHOSPHO1 inh – PubChem AID 1565 | Phosphoethanolamine/phosphocholine phosphatase (Homo sapiens), Q8TCT1 | recombinant PHOSPHO1, absorbance phosphatase assay | inhibition, % at 13.3 µM | 290,000 compounds, 1.1% hits; in the data active = inhibition above about 60%
Target sequence (Q8TCT1 whole entry, looked up): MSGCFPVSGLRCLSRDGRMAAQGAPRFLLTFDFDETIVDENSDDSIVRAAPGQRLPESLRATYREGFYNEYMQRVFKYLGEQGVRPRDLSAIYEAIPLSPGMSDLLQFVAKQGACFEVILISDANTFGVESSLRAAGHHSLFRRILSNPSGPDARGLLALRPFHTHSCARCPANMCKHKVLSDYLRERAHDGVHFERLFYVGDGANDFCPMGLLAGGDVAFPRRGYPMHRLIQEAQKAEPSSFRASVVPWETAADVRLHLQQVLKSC
H9c2 protect – cardioprotection against H2O2-induced cell death, primary screen, uHTS, H9c2 cells, ATPLite luminescence | 360,000 compounds, 0.63% hits | AID 588492, 2011 | protection from H2O2 cell death, % at 20 µM | H9c2 cardiomyocytes, H2O2 injury protection, 2 h;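 active = compounds giving at least 50% protection of heart cells from peroxide-induced death in the single-dose screen, raw or plate-pattern-corrected value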
Calb FLC – C. albicans growth inhibition with fluconazole, primary screen, CaCi-2 strain, Alamar Blue fluorescence | AID 1979, 2009 | 300,000 compounds, 0.57% hits | C. albicans CaCi-2 (fluconazole-resistant clinical isolate) + fluconazole, 48 h | growth inhibition, % (no concentration beside the values);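 active = growth inhibition above about 58% in most replicates, limit read from the data, passing the limit was not always enough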;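 also: all wells also contain fluconazole at 8 µg/ml as a sub-toxic cotreatment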
Cl transport mod – KCC2 cotransporter modulators, thallium flux, primary screen, cell-based, HEK293 KCC2, FluoZin-2 fluorescence, MLSMR. Solute carrier family 12 member 5 (Homo sapiens), Q9H2X9. KCC2 cells, thallium flux FluoZin-2 fluorescence. B-score of Tl+ flux slope (higher = more flux/activation; lower = inhibition) at 10 µM. 190,000 compounds, 2.2% hits. AID 1456, 2008;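 active = thallium flux slope and its plate-corrected score both differing from the plate sample mean at a set confidence after two filtering rounds, in either direction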;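 also: slope of fluorescence scaled to starting intensity during 10 to 20 s after thallium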
Large screens that a line does not name were inactive.

Cc1cc(C(F)(F)F)nn1Cc1n[nH]c(=S)n1-c1ccc(Cl)cc1	PHOSPHO1 inh 102.0, Calb FLC inconclusive
CCc1nc2ccc(C(=O)NCc3ccc(OC)cc3)cn2c1N(CC)CCN(C)C	none (no result: Efflux pump inh, PHOSPHO1 inh, Calb FLC, Cl transport mod)
Cc1cccc(Nc2ccc(S(=O)(=O)N3CCOCC3)cc2[N+](=O)[O-])c1	none (no result: PHOSPHO1 inh, Calb FLC, Cl transport mod)
CC(C)OCCCn1c(=S)[nH]c2cc3c(cc2c1=O)OCO3	PHOSPHO1 inh 88.3, Cl transport mod 12.3
Cc1cccc(C2CN(C)CCc3c2cc(O)c(O)c3Cl)c1 (configuration not stated)	none (no result: PHOSPHO1 inh, Calb FLC, Cl transport mod)
Cc1cc(OCC(=O)Nc2ccc(N3CCN(C(=O)c4ccco4)CC3)cc2)cc(C)c1Cl	PHOSPHO1 inh 72.9 (no result: Cl transport mod)
c1ccc2oc(SCc3cn4ccsc4n3)nc2c1	none
O=C(NCCc1nc2ccccc2[nH]1)c1ccc(Cl)c([N+](=O)[O-])c1	none
CCOC(=O)c1cnc(SCC(=O)Nc2sc(C)c(C)c2C#N)nc1N	PHOSPHO1 inh 92
O=C(CCc1nc2ccccc2c(=O)[nH]1)NNC(=O)c1ccccc1Cl	H9c2 protect 56.0 (no result: PHOSPHO1 inh, Calb FLC, Cl transport mod)
CC(=O)N1N=C(c2ccncc2)OC12CCCCCC2	none (no result: Cl transport mod)
CCOC(=O)c1cc2c(=O)n3cccc(C)c3nc2n(CCCOC)c1=NC(=O)c1cccnc1	H9c2 protect 101.4 (no result: Cl transport mod)
C[C@H]1CN([C@@H](C)CO)C(=O)CCCn2cc(nn2)CO[C@@H]1CN(C)C(=O)Nc1ccc(C(F)(F)F)cc1	none (no result: Efflux pump inh, PHOSPHO1 inh, Calb FLC, Cl transport mod)
Cc1cccc(NS(=O)(=O)c2ccc(C(=O)NCC3CCCO3)cc2)c1C (configuration not stated)	PHOSPHO1 inh 60.6 (no result: Cl transport mod)
Cc1ccc(-n2nnc3c(=O)n(CC(=O)OCc4ccccc4)cnc32)cc1	none
CC(=O)NC(c1cc(F)c2cccnc2c1O)C1CC1 (configuration not stated)	H9c2 protect 55.3 (no result: PHOSPHO1 inh, Calb FLC, Cl transport mod)
COCCNc1nnc(SCC(=O)NC(=O)c2ccccc2)s1	none (no result: PHOSPHO1 inh, Cl transport mod)
COCc1cc(C)nc2sc(C(=O)Nc3nccs3)c(N)c12	PHOSPHO1 inh 82.8
CCc1ccc(C(=O)NNC(=O)c2ccc(OCC(=O)N3CCOCC3)c(OC)c2)cc1	none (no result: PHOSPHO1 inh, Calb FLC, Cl transport mod)
CCCCCC(=O)Nc1nc(C)c(-c2csc(Nc3cc(OC)ccc3OC)n2)s1	none
Cc1cc(S(=O)(=O)Nc2ccc(N(C)C)cc2)c(C)s1	PHOSPHO1 inh 66.6 (no result: Cl transport mod)
Cc1ccc(NC(=S)N/N=C2\CC3CC=CC23)c(C)c1 (configuration not stated)	PHOSPHO1 inh 65.3
OCc1nc2ccccc2n1CCCOc1ccc(Br)cc1	Cl transport mod -2.91
COc1ccc(N2CCN(C(=S)NC(=O)c3cccs3)CC2)c([N+](=O)[O-])c1	Cl transport mod 89.8
Cc1nn(-c2ccccc2)c(C)c1/C=N/NC(=O)c1ccccc1O	none (no result: Cl transport mod)
CCOC(=O)N1CCN(S(=O)(=O)c2ccc(C(=O)N(CCCN(C)C)c3nc4ccc(CC)cc4s3)cc2)CC1	none (no result: Cl transport mod)
Cc1cc(C2CCCCC2)n(O)c(=O)c1	H9c2 protect 69.0 (no result: PHOSPHO1 inh, Calb FLC, Cl transport mod)
O=C(CCC1CCCN(Cc2ccncc2)C1)NCc1ccc(F)c(F)c1 (configuration not stated)	none
COc1ccc(-n2nc(C)c3c(=O)c4c([nH]c32)CCCC4)cc1	none (no result: Cl transport mod)
C/C(=N\NC(=O)C(C)Oc1ccc([N+](=O)[O-])cc1)c1ccccn1 (configuration not stated)	H9c2 protect 50.5
Cc1ccccc1Nc1nc(-c2sc(NC(=O)c3ccccc3)nc2C)cs1	PHOSPHO1 inh 69.4 (no result: H9c2 protect)
Cc1cnc(C=O)c2cccc([N+](=O)[O-])c12	H9c2 protect 57 (no result: Efflux pump inh, PHOSPHO1 inh, Calb FLC, Cl transport mod)
CCOC(=O)C1(C)/C(=N/Nc2ccccc2Cl)C(=O)C(=O)N1c1ccccc1 (configuration not stated)	PHOSPHO1 inh 92
O=c1[nH]c2cc([N+](=O)[O-])ccc2c2ccccc12	H9c2 protect 65 (no result: Efflux pump inh, PHOSPHO1 inh, Calb FLC, Cl transport mod)
COc1ccc(C(=O)N/N=C(\Cc2ncc[nH]2)c2ccccc2)cc1	Calb FLC 98.1
CC(=O)Cc1nsc(Nc2ccc(F)cc2)n1	none
Cc1ccccc1Nc1nc(-c2sc(NC(=O)c3cccc(Cl)c3)nc2C)cs1	none (no result: H9c2 protect)
CN(C)c1ccc(NC(=O)CSc2nnc(-c3ccco3)c(-c3ccco3)n2)cc1	none (no result: Cl transport mod)
O=C(CCC(=O)Nc1ccc(Cl)cc1Cl)N/N=C/c1ccc([N+](=O)[O-])o1	Calb FLC 101.5
COc1ccc(C(=O)Nc2ccc3c(c2)C(=O)c2ccccc2C3=O)cc1OC	none
COc1cc(OC)cc(C(=O)Nc2c(C)nn(-c3ccccc3)c2C)c1	none
O=C(COC(=O)/C=C/c1cccc(Br)c1)Nc1cccc(S(=O)(=O)NC2=NCCC2)c1	none (no result: PHOSPHO1 inh, Calb FLC, Cl transport mod)
CN(C)CCCNC1CS(=O)(=O)CC1O (configuration not stated)	none
C=CCNC(=S)NNC(=O)c1cccn(Cc2cccc(Cl)c2)c1=O	PHOSPHO1 inh 79.0
CCOc1ccc(C2CC(c3ccc(CC)cc3)n3nc(N)nc3N2)cc1 (configuration not stated)	PHOSPHO1 inh 62.4
O=C(Nn1c(O)c(C=C2N=c3ccccc3=N2)sc1=S)c1cccc(Cl)c1	PHOSPHO1 inh 86.0 (no result: Cl transport mod)
Cc1ccc(C)c(N2CCN(C(=O)CCn3c(=S)[nH]c4cc5c(cc4c3=O)OCO5)CC2)c1	PHOSPHO1 inh 70.2
C=CCSc1nnc2c(n1)OC(c1cccnc1)Nc1ccccc1-2 (configuration not stated)	PHOSPHO1 inh 82
CN1OC[C@@H]2CN(Cc3cc(Cl)cc(Cl)c3)[C@H](c3cccc(-c4ccccc4)c3)C[C@@H]21	none (no result: Efflux pump inh, PHOSPHO1 inh, Calb FLC, Cl transport mod)
O=C(NCc1ccncc1)C(=O)Nc1nc(C23CC4CC(CC(C4)C2)C3)cs1	none
C/C(=N\NC(=O)CN1CCCCC1)c1ccccc1O	none (no result: Cl transport mod)
CCOc1ccc(CCNC(=O)COC(=O)COc2ccc(C(=O)CC)cc2)cc1OCC	none (no result: PHOSPHO1 inh, Cl transport mod)
CCOC(=O)c1c(NS(=O)(=O)Cc2ccccc2)sc2c1CCCC2	Cl transport mod 144
O=C1CNC(=S)N1c1nc(-c2ccccc2)cs1	none
CCc1ccccc1OCCOc1ccc(C)cc1OC	PHOSPHO1 inh 60
CCCCCN(C(=O)CCC(=O)OCc1ccc(Cl)cc1Cl)c1c(N)n(CCCC)c(=O)[nH]c1=O	none (no result: PHOSPHO1 inh, Cl transport mod)
COc1ccc2c(c1)S/C(=C\C(=O)c1ccncc1)N2C	PHOSPHO1 inh 69.5
FC(F)(F)c1ccccc1N/N=C/c1cccnc1	none (no result: Cl transport mod)
Cc1cc(C(F)(F)F)nn1Cc1n[nH]c(=S)n1-c1cccc(Cl)c1	PHOSPHO1 inh 84.1
N=C1/C(=C/c2cccs2)C(=O)N=C2SN=C(SCc3ccccc3)N12	Cl transport mod 32
Nc1nc(CN2CCN(c3ccccc3)CC2)nc(Nc2ccc(Cl)cc2)n1	none
CNC(=O)c1cc(OCC(F)(F)F)ccc1OCC(F)(F)F	PHOSPHO1 inh 61.0
CCOC(=O)c1sc2nc(C)nc(NCc3cccnc3)c2c1C	none
Cc1[nH]c2ccccc2c1C(=O)CCl	Calb FLC 95.7 (no result: Efflux pump inh)
